Laboratory results: PubChem BioAssay AID1159580 (chemical genetic matrix, 2015)
About 2,000 (36%) of roughly 5,500 compounds were called active. About 18% were inconclusive and are not listed. No stated cut-off is given here; in the data, active means normalized growth mostly below about 0.91 (no sharp cut-off); inconclusive means no clear call, values can overlap the other calls; inactive means mostly above about 0.92. The list shows a part of the results.

Assay: chemical genetic growth profiling, strain panel (AID 1159580);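 further: tested at 20 µM; growth read once vehicle control cultures reached saturation at 30 °C; 1 = growth at the plate median or of vehicle wells; lower values mean less growth of the strain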
Settings: S. cerevisiae deletion strains, growth OD
[1] = locus YDL101C, strain DUN1, active compounds read low
[2] = locus YHR030C, strain SLT2, active compounds read low

Measured: normalized growth

COc1ccc(CC2CCC(=NOC(=O)c3c(Cl)cccc3Cl)CC2)cc1 (stereo unspecified)
inactive: locus YAR019C, strain CDC15, active compounds read low 1.03 | locus YBR135W, strain CKS1, active compounds read low 1.04 | locus YBR136W, strain MEC1, active compounds read low 1.05 | locus YBR160W, strain CDC28, active compounds read low 1.05 | locus YDL017W, strain CDC7, active compounds read low 1.04 | locus YDL028C, strain MPS1, active compounds read low 1.04 | [1] 0.994 | locus YDL108W, strain KIN28, active compounds read low 1.04 | locus YDL132W, strain cdc53, active compounds read low 1.01 | locus YDL214C, strain PRR2, active compounds read low 0.948 | locus YDR052C, strain DBF4, active compounds read low 0.99 | locus YDR054C, strain cdc34, active compounds read low 1.02 | locus YDR226W, strain ADK1, active compounds read low 1.02 | locus YDR477W, strain SNF1, active compounds read low 0.956 | locus YER123W, strain YCK3, active compounds read low 0.938 | locus YER133W, strain GLC7, active compounds read low 0.949 | locus YFL009W, strain cdc4, active compounds read low 1.02 | locus YFL029C, strain CAK1, active compounds read low 1.03 | locus YFR003C, strain YPI1, active compounds read low 1.04 | locus YFR019W, strain FAB1, active compounds read low 0.971 | locus YFR028C, strain CDC14, active compounds read low 1 | locus YGR040W, strain KSS1, active compounds read low 0.957 | locus YGR052W, strain FMP48, active compounds read low 0.98 | locus YGR092W, strain DBF2, active compounds read low 1.01 | locus YHR079C, strain IRE1, active compounds read low 1 | locus YHR082C, strain KSP1, active compounds read low 1.03 | locus YHR205W, strain SCH9, active compounds read low 1 | locus YIL147C, strain SLN1, active compounds read low 1.04 | locus YJL095W, strain BCK1, active compounds read low 0.984 | locus YJL157C, strain FAR1, active compounds read low 0.962 | locus YJR016C, strain ILV3, active compounds read low 1.01 | locus YJR066W, strain TOR1 (second series), active compounds read low 0.928 | locus YJR066W, strain TOR1, active compounds read low 1.06 | locus YKL048C, strain ELM1, active compounds read low 0.976 | locus YKL067W, strain YNK1, active compounds read low 0.959 | locus YKL101W, strain HSL1, active compounds read low 0.966 | locus YKL193C, strain SDS22, active compounds read low 1.02 | locus YKL203C, strain TOR2, active compounds read low 1.01 | locus YLR133W, strain CKI1, active compounds read low 0.98 | locus YLR403W, strain SFP1, active compounds read low 1.01 | locus YML070W, strain DAK1, active compounds read low 0.953 | locus YMR001C, strain CDC5, active compounds read low 1.03 | locus YMR205C, strain PFK2 (second series), active compounds read low 0.962 | locus YMR277W, strain FCP1, active compounds read low 1.02 | locus YNL006W, strain LST8, active compounds read low 1.05 | locus YNL020C, strain ARK1, active compounds read low 0.977 | locus YNL161W, strain CBK1, active compounds read low 1.05 | locus YNL183C, strain NPR1, active compounds read low 1.05 | locus YNL207W, strain RIO2, active compounds read low 1.01 | locus YNL222W, strain SSU72, active compounds read low 1.06 | locus YNL307C, strain MCK1 (second series), active compounds read low 0.963 | locus YOL078W, strain AVO1, active compounds read low 1.03 | locus YOL136C, strain PFK27, active compounds read low 0.961 | locus YOR061W, strain CKA2, active compounds read low 0.971 | locus YOR119C, strain RIO1, active compounds read low 1.03 | locus YOR231W, strain MKK1, active compounds read low 1.02 | locus YOR329C, strain SCD5, active compounds read low 1.05 | locus YPL031C, strain PHO85, active compounds read low 0.952 | locus YPL153C, strain RAD53, active compounds read low 0.948 | locus YPL204W, strain HRR25, active compounds read low 0.929 | locus YPL209C, strain IPL1, active compounds read low 1.04 | locus YPL256C, strain CLN2, active compounds read low 0.941 | locus YPR106W, strain ISR1, active compounds read low 1.04 | locus YPR111W, strain DBF20, active compounds read low 1.04 | strain NNK1, active compounds read low 1.03 | strain TSCII, active compounds read low 1.02
active: locus YBL105C, strain PKC1, active compounds read low 1.06 [resistant] | [2] 0.829 | locus YLR113W, strain HOG1, active compounds read low 0.854 | locus YPR025C, strain CCL1, active compounds read low 1.06 [resistant]

COc1ccc2c(c1)CCCN2C(=O)NC(=O)c1c(F)cccc1Cl
inactive: locus YAL013W, strain DEP1, active compounds read low 1 | locus YBR229C, strain ROT2, active compounds read low 1.01 | [1] 1.04 | locus YDL134C, strain PPH21, active compounds read low 0.984 | locus YDR150W, strain NUM1, active compounds read low 1.07 | locus YEL061C, strain CIN8, active compounds read low 0.998 | locus YGR078C, strain PAC10, active compounds read low 1.02 | [2] 1.06 | locus YHR087W, strain rtc3, active compounds read low 0.95 | locus YJR043C, strain POL32, active compounds read low 1.04 | locus YJR075W, strain HOC1, active compounds read low 0.997 | locus YLR039C, strain RIC1, active compounds read low 0.967 | locus YLR058C, strain SHM2 (second series), active compounds read low 0.975 | locus YLR085C, strain ARP6, active compounds read low 1 | locus YLR262C, strain YPT6, active compounds read low 0.925 | locus YML094W, strain GIM5, active compounds read low 0.973 | locus YMR219W, strain ESC1, active compounds read low 0.997 | locus YMR263W, strain SAP30, active compounds read low 1.04 | locus YNL128W, strain TEP1, active compounds read low 1.01 | locus YNL153C, strain GIM3, active compounds read low 1.03 | locus YNL298W, strain CLA4 (second series), active compounds read low 1.03 | locus YNL322C, strain KRE1, active compounds read low 0.998 | locus YNR030W, strain Alg12, active compounds read low 1 | locus YPL055C, strain LGE1, active compounds read low 0.98 | locus YPL241C, strain CIN2, active compounds read low 1.02 | locus YPR135W, strain CTF4, active compounds read low 1.05
